# Test results reported in the supplement of paper PMC8728848.
# Shown is part of a subset that was picked to be rich in the strongest signals.
# B1: MCL (Mus musculus), Q9Z2H6 (protein)
# chain: MWLEESQMKSKGTRHPQLIPCVFAVVSISFLSACFISTCLVTHHYFLRWTRGSVVKLSDYHTRVTCIREEPQPGATGGTWTCCPVSWRAFQSNCYFPLNDNQTWHESERNCSGMSSHLVTINTEAEQNFVTQLLDKRFSYFLGLADENVEGQWQWVDKTPFNPHTVFWEKGESNDFMEEDCVVLVHVHEKWVWNDFPCHFEVRRICKLPGITFNWKPSK
# B2: IRP60A (Homo sapiens), Q9UGN4 (protein)
# chain: MWLPWALLLLWVPGCFALSKCRTVAGPVGGSLSVQCPYEKEHRTLNKYWCRPPQIFLCDKIVETKGSAGKRNGRVSIRDSPANLSFTVTLENLTEEDAGTYWCGVDTPWLRDFHDPVVEVEVSVFPASTSMTPASITAAKTSTITTAFPPVSSTTLFAVGATHSASIQEETEEVVNSQLPLLLSLLALLLLLLVGASLLAWRMFQKWIKAGDHSELSQNPKQAATQSELHYANLELLMWPLQEKPAPPREVEVEYSTVASPREELHYASVVFDSNTNRIAAQRPREEEPDSDYSVIRKT
# What was measured:
# Experiment in all cases: glycan array binding signal (z-score within array); higher = stronger binding
# Conditions in all cases: glycan notation: IUPAC condensed, linker removed
# [1] = molecular target: Fuc(a1-2)[Gal(a1-3)]Gal(b1-4)Glc
# Method in brief: (§1)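 Negative Z-scores can be read as non-binding. The Z-score is calculated within each array and then averaged across arrays of one protein sequence at different concentrations or buffers and across linkers. Arrays, 3228 in all, were curated from the Consortium for Functional Glycomics database and kept only where the protein sequence was available.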
# [2] = molecular target: Fuc(a1-2)[Gal(a1-3)]Gal(b1-4)[Fuc(a1-3)]GlcNAc
# Method in brief: as §1
# [3] = molecular target: Fuc(a1-2)[GalNAc(a1-3)]Gal
# Method in brief: as §1
# [4] = molecular target: Fuc(a1-2)[GalNAc(a1-3)]Gal(b1-3)GlcNAc
# Method in brief: as §1
# [5] = molecular target: Fuc(a1-3)[Gal(b1-4)]GlcNAc(b1-2)Man(a1-6)[Gal(b1-4)GlcNAc(b1-2)Man(a1-3)]Man(b1-4)GlcNAc(b1-4)GlcNAc
# Method in brief: as §1
# [6] = molecular target: Fuc(a1-3)[Gal(b1-4)]GlcNAc(b1-3)Gal(b1-3)[Fuc(a1-4)]GlcNAc
# Method in brief: as §1
# [7] = molecular target: Fuc(a1-3)[Gal(b1-4)]GlcNAc6S
# Method in brief: as §1
# [8] = molecular target: Fuc(b1-3)GlcNAc
# Method in brief: as §1
# [9] = molecular target: Gal(a1-3)Gal(b1-3)GlcNAc
# Method in brief: as §1
# [10] = molecular target: Gal(a1-3)Gal(b1-4)GlcNAc
# Method in brief: as §1
# [11] = molecular target: Gal(b1-2)Gal
# Method in brief: as §1
# [12] = molecular target: Gal(b1-3)Gal
# Method in brief: as §1
# [13] = molecular target: Gal(b1-3)GlcNAc
# Method in brief: as §1
# [14] = molecular target: Gal(b1-3)GlcNAc(b1-2)Man(a1-3)[Gal(b1-3)GlcNAc(b1-2)Man(a1-6)]Man(b1-4)GlcNAc(b1-4)GlcNAc
# Method in brief: as §1
# [15] = molecular target: Gal(b1-4)GlcNAc(b1-3)Gal(b1-4)Glc
# Method in brief: as §1
# [16] = molecular target: Gal3S(b1-3)[Fuc(a1-4)]GlcNAc
# Method in brief: as §1
# [17] = molecular target: Gal6S(b1-4)Glc
# Method in brief: as §1
# [18] = molecular target: GalNAc(a1-3)GalNAc
# Method in brief: as §1
# [19] = molecular target: GlcNAc(b1-3)GalNAc
# Method in brief: as §1
# [20] = molecular target: GlcNAc(b1-3)[GlcNAc(b1-6)]Gal(b1-4)GlcNAc
# Method in brief: as §1
# [21] = molecular target: GlcNAc(b1-6)Gal(b1-4)GlcNAc
# Method in brief: as §1
# [22] = molecular target: Neu5Ac(a2-3)Gal(b1-3)GalNAc(b1-3)Gal(b1-4)GlcNAc
# Method in brief: as §1
# [23] = molecular target: Neu5Ac(a2-3)Gal(b1-3)GlcNAc
# Method in brief: as §1
# [24] = molecular target: Neu5Ac(a2-3)Gal(b1-3)GlcNAc(b1-3)Gal(b1-3)GlcNAc
# Method in brief: as §1
# [25] = molecular target: Neu5Ac(a2-3)Gal(b1-3)[Fuc(a1-4)]GlcNAc(b1-3)Gal(b1-4)[Fuc(a1-3)]GlcNAc
# Method in brief: as §1
# [26] = molecular target: Neu5Ac(a2-3)Gal(b1-3)[Neu5Ac(a2-3)Gal(b1-4)]GlcNAc
# Method in brief: as §1
# [27] = molecular target: Neu5Ac(a2-3)Gal(b1-3)[Neu5Ac(a2-6)]GalNAc
# Method in brief: as §1
# [28] = molecular target: Neu5Ac(a2-3)Gal(b1-4)GlcNAc6S
# Method in brief: as §1
# [29] = molecular target: Neu5Ac(a2-3)Gal(b1-4)[Fuc(a1-3)]GlcNAc(b1-3)Gal
# Method in brief: as §1
# [30] = molecular target: Neu5Ac(a2-3)Gal(b1-4)[Fuc(a1-3)]GlcNAc6S
# Method in brief: as §1
# [31] = molecular target: Neu5Ac(a2-3)GalNAc(b1-4)GlcNAc
# Method in brief: as §1
# [32] = molecular target: Neu5Ac(a2-6)Gal(b1-4)GlcNAc(b1-2)Man(a1-3)[GlcNAc(b1-2)Man(b1-4)GlcNAc(b1-2)Man(a1-6)]Man(b1-4)GlcNAc(b1-4)GlcNAc
# Method in brief: as §1
# [33] = molecular target: Neu5Ac(a2-6)GalNAc(b1-4)GlcNAc
# Method in brief: as §1
# [34] = molecular target: Neu5Gc(a2-3)Gal(b1-3)[Fuc(a1-4)]GlcNAc
# Method in brief: as §1
# [35] = molecular target: Neu5Gc(b2-6)Gal(b1-4)GlcNAc
# Method in brief: as §1
# [36] = molecular target: Fuc(a1-2)[Gal(a1-3)]Gal(b1-4)GlcNAc
# Method in brief: as §1
# [37] = molecular target: Gal(a1-4)Gal(b1-4)GlcNAc
# Method in brief: as §1
# [38] = molecular target: Gal(b1-3)GalNAc(b1-4)Gal(b1-4)Glc
# Method in brief: as §1
# [39] = molecular target: Gal(b1-3)[Neu5Ac(a2-6)]GalNAc
# Method in brief: as §1
# [40] = molecular target: Gal(b1-4)GlcNAc(b1-3)Gal(b1-4)GlcNAc
# Method in brief: as §1
# [41] = molecular target: Gal3S(b1-4)GlcNAc
# Method in brief: as §1
# [42] = molecular target: GalNAc(a1-3)Gal
# Method in brief: as §1
# [43] = molecular target: GalNAc(b1-3)GalNAc
# Method in brief: as §1
# [44] = molecular target: GlcNAc(b1-3)Gal
# Method in brief: as §1
# [45] = molecular target: Kdn(a2-3)Gal(b1-4)GlcNAc
# Method in brief: as §1
# [46] = molecular target: Man(a1-2)Man(a1-3)[Man(a1-2)Man(a1-6)]Man(a1-6)[Man(a1-3)[Man(a1-6)]Man(a1-6)]Man(b1-4)GlcNAc(b1-4)GlcNAc
# Method in brief: as §1
# [47] = molecular target: Man(a1-2)Man(a1-6)[Man(a1-3)]Man(a1-6)[Man(a1-2)Man(a1-2)Man(a1-3)]Man(b1-4)GlcNAc(b1-4)GlcNAc
# Method in brief: as §1
# [48] = molecular target: Man(a1-3)[Man(a1-6)]Man
# Method in brief: as §1
# [49] = molecular target: Neu5Ac(a2-8)Neu5Ac
# Method in brief: as §1
# [50] = molecular target: Neu5Ac(a2-8)Neu5Ac(a2-3)[GalNAc(b1-4)]Gal(b1-4)Glc
# Method in brief: as §1
# [51] = molecular target: Neu5Gc(a2-3)Gal(b1-3)GlcNAc
# Method in brief: as §1
binder,measurement,setting,value
B1,glycan array binding signal (z-score),[1],-0.321
same,glycan array binding signal (z-score),[2],0.241
same,glycan array binding signal (z-score),[3],-0.254
same,glycan array binding signal (z-score),[4],0.999
same,glycan array binding signal (z-score),[5],5.26
same,glycan array binding signal (z-score),[6],0.601
same,glycan array binding signal (z-score),[7],-0.78
same,glycan array binding signal (z-score),[8],-0.475
same,glycan array binding signal (z-score),[9],2.63
same,glycan array binding signal (z-score),[10],3.06
same,glycan array binding signal (z-score),[11],-0.362
same,glycan array binding signal (z-score),[12],-0.472
same,glycan array binding signal (z-score),[13],0.168
same,glycan array binding signal (z-score),[14],-0.92
same,glycan array binding signal (z-score),[15],0.482
same,glycan array binding signal (z-score),[16],0.263
same,glycan array binding signal (z-score),[17],0.143
same,glycan array binding signal (z-score),[18],-0.708
same,glycan array binding signal (z-score),[19],0.005
same,glycan array binding signal (z-score),[20],-0.357
same,glycan array binding signal (z-score),[21],-0.735
same,glycan array binding signal (z-score),[22],-0.471
same,glycan array binding signal (z-score),[23],0.527
same,glycan array binding signal (z-score),[24],0.595
same,glycan array binding signal (z-score),[25],-0.245
same,glycan array binding signal (z-score),[26],2.08
same,glycan array binding signal (z-score),[27],0.696
same,glycan array binding signal (z-score),[28],-0.011
same,glycan array binding signal (z-score),[29],-0.251
same,glycan array binding signal (z-score),[30],0.138
same,glycan array binding signal (z-score),[31],-1.14
same,glycan array binding signal (z-score),[32],2.17
same,glycan array binding signal (z-score),[33],-0.814
same,glycan array binding signal (z-score),[34],-0.827
same,glycan array binding signal (z-score),[35],0.767
B2,glycan array binding signal (z-score),[36],-0.266
same,glycan array binding signal (z-score),[37],-0.116
same,glycan array binding signal (z-score),[38],-0.487
same,glycan array binding signal (z-score),[39],-0.296
same,glycan array binding signal (z-score),[40],-0.308
same,glycan array binding signal (z-score),[41],0.268
same,glycan array binding signal (z-score),[42],6.44
same,glycan array binding signal (z-score),[43],0.467
same,glycan array binding signal (z-score),[44],-0.069
same,glycan array binding signal (z-score),[45],-0.156
same,glycan array binding signal (z-score),[46],-0.396
same,glycan array binding signal (z-score),[47],-0.395
same,glycan array binding signal (z-score),[48],8.07
same,glycan array binding signal (z-score),[26],-0.378
same,glycan array binding signal (z-score),[49],5.86
same,glycan array binding signal (z-score),[50],-0.404
same,glycan array binding signal (z-score),[51],-0.502
